Only some compounds are listed: those with a hit (about 12% of all), similar ones and a draw of the others.
PLK1 PBD block = blocks phosphopeptide binding to human PLK1 polo-box domain; Plk1 PBD binding of FITC phosphopeptide, fluorescence polarization; Potency, µM, usual class: inhibitors; 360,000 compounds, 2.8% hits; note: series mostly up to about 57 µM; nearly all actives have a fitted effect of over 65% in size
BAZ2B inh = blocks human BAZ2B; Q9UIF8; AlphaScreen BAZ2B-H3K14Ac peptide displacement; 360,000 compounds, 4.4% hits; Potency, µM (series often up to 114 µM), actives largely listed as inhibitors; note: nearly all actives have a fitted effect of over 60% in size
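In this displacement format the biotinylated H3(5-23) peptide acetylated at Lys14 serves as ligand at 50 nM, with BAZ2B at 50 nM in PBS pH 7.4 containing 0.01% Tween-20. Donor and acceptor beads are 10 ug/mL final.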
JMJD2A Tudor inh = blocks the human JMJD2A Tudor domain | O75164 | AlphaScreen JMJD2A-Tudor / H3K4me3 peptide binding | Potency, µM (top dose mostly 114 µM), actives largely listed as inhibitors | 390,000 compounds, 4.4% hits | AID 504339; note: nearly all actives have a fitted effect of over 50% in size
G9a block = blocks human histone lysine methyltransferase G9a; 350,000 compounds, 8.8% hits; Potency, µM (highest dose often 102 µM), hits mostly inhibitors; AID 504332; G9a H3K9 monomethylation, AlphaScreen, 2 h; note: nearly all actives have a fitted effect of over 75% in size
Target sequence (Q96KQ7 913-1193 limits assumed): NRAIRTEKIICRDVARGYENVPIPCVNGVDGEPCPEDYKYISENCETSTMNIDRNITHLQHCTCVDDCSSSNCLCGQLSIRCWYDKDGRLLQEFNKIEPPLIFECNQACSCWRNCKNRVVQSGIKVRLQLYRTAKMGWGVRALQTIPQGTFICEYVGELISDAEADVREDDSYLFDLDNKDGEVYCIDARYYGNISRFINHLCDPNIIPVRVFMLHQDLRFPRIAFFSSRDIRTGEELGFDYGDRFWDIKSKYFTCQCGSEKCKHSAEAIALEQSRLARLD
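Enzyme 20 nM + cpd, 15 min RT; add b-H3K9 pep 500 nM / SAM 20 uM; 2 h RT; anti-H3K9me1 Ab 0.5 ug/mL + SA donor / anti-rabbit acceptor beads 20 ug/mL each, 10 min; AlphaScreen read.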
PI5P4Ka inh = blocks human PI5P4K alpha kinase activity; P48426; PI5P4Kalpha enzyme, ADP-Glo luminescence, 60 min; hits give low values; max response, %; 330,000 compounds, 1.2% hits; active = max response of -50% or lower; inconclusive = between -30% and -50%; inactive = -30% or higher; note: value at the top dose of about 77 µM
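Enzyme plus substrate dispensed, test compounds pinned in, then ATP (5 microM final) added. After 60 min at RT, ADP-Glo reagent 1 for 45 min and reagent 2 for 30 min preceded luminescence imaging.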
HP1b chromo inh = HP1-beta chromodomain-methylated histone interaction inhibition; P83916; AlphaScreen HP1-beta / biotin-H3K9me3 peptide binding; Potency, µM (doses to about 114 µM), actives largely listed as inhibitors; 390,000 compounds, 0.56% hits; note: nearly all actives have a fitted effect of over 70% in size
Target sequence (P83916 whole entry, looked up): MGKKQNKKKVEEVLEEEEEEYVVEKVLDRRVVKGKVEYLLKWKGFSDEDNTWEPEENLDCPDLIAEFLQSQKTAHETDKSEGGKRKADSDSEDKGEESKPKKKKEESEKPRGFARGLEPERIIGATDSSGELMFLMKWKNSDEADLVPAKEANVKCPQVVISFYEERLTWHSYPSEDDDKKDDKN
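Compound inhibition of the preformed complex between 50 nM HP1-beta and 50 nM biotinylated H3K9me3 peptide was read by AlphaScreen. Buffer was PBS pH 7.4 with 0.01% Tween-20. Incubations ran 30 min at room temperature, with 10 ug/mL donor/acceptor beads.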
A number is an active result; i = inactive; ? = inconclusive; nt = no result given; ! = not active in a repeat; [ ] = dose if it differs, or a comment. Unless noted, calls come from the whole dose curve; as a rule, active = well fitted curve in the direction sought with a large enough effect; inconclusive = small, poorly fitted or top-dose-only effect, or another doubt; inactive = no such curve, though single readings can be large; an effect the other way counts as inactive or inconclusive.

SMILES	PLK1 PBD block	BAZ2B inh	JMJD2A Tudor inh	G9a block	PI5P4Ka inh	HP1b chromo inh
CCOC(=O)c1c(-c2cccs2)csc1NC(=O)CN1CCOCC1	i	i	i	i	i	i
C/C=C/C(=O)OCC(=O)Nc1ccc(OC)c(OC)c1	i	50µM	i	i	i	i
COc1ccc(NC(=S)NNC(=O)c2cccnc2)cc1OC	i	i	i	44.7µM	i	i
CSc1nnc(N2C(=O)C(O)=C(C(=O)c3ccco3)C2c2cccc(Cl)c2)s1 (centres undefined)	?	79µM	?	nt	i	i
Nc1cnn(Cc2ccccc2F)c1	i	40µM	50µM	?	i	?
Cc1sc2c(c1C)c(=O)n(-c1ccc(Cl)cc1)c(=O)n2CC(=O)c1ccccc1	nt	i	i	i	nt	i
O=[N+]([O-])c1ccc(C(c2sc3nc(-c4ccco4)nn3c2O)N2CCN(c3cccc(Cl)c3)CC2)cc1 (centres undefined)	nt	?	?	13µM	nt	i
O=C(CCC(=O)N1CCN(c2ccccn2)CC1)c1cccs1	i	nt	i	nt	i	i
CC(C)c1ccc2oc(-c3ccc(NC(=O)c4ncn[nH]4)cc3)nc2c1	i	35µM	40µM	i[12.7 µM]	nt	i
Cc1cc(Cl)c(C(=O)Nc2cccc(C(F)(F)F)c2)c(C)n1	i	?	?	45µM	i	i
CC(=O)Nc1nc2cc3c(cc2s1)OCCO3	i	i	i	nt	i	i
O=C(NC(=S)N1CCOCC1)C12CC3CCC(CC(C3)C1)C2	i	i	i	i	i	i
COc1ccc(OCC(=O)Nc2ccc3c(c2)nc(CCN2CCN(C)CC2)n3C)cc1	24µM	i	?	i	i	i
COc1ccc(Nc2nc(NCc3ccco3)nc(N/N=C/c3ccc(O)cc3)n2)cc1	i	22.4µM	?	?	i	i
CC(C)CC1=NN2C(=N)/C(=C\c3coc4ccccc4c3=O)C(=O)N=C2S1	i	i	i	?	-52.8	i
COc1cc(/C=C2\SC(N3CCc4ccccc4C3)=NC2=O)cc(OC)c1OC	i	i	i	?	i	i
CCOC(=O)c1c(NC(=S)NCCc2ccccc2)sc2c1CC(C(C)C)OC2 (centres undefined)	i	i	i	i	i	i
CC12CCC(=O)N1C(C(=O)Nc1nc(-c3ccc(F)cc3)cs1)CS2 (centres undefined)	i	i	i	i	i	i
O=[N+]([O-])c1cccc(S(=O)(=O)N/N=C\c2ccc3c(c2)OCO3)c1	i	i	i	i	i	i
COc1ccc2sc(N(CCN(C)C)C(=O)/C=C/c3cccs3)nc2c1	i	nt	?	?	i	i
O=C(NCCc1ccccc1)c1cc(-c2ccccc2)nc2n[nH]c(-c3ccccc3)c12	nt	i	i	i	nt	i
CC(C)C[C@H](NC(=O)c1nc[nH]c1C(=O)N[C@@H](CC(C)C)C(=O)OC(C)(C)C)C(=O)OCc1ccccc1	i	i	i	i	i	i
O=C(CN1CCN(c2ccccc2F)CC1)N1CCc2ccccc21	i	i	i	i	i	i
O=[N+]([O-])c1cc(Br)cc(/C=N/n2cnnc2)c1O	?	?	i	31.6µM	i	i
CN(C)c1ccc(C(=O)N/N=C/c2ccccn2)cc1	i	i	i	7.9µM	i	i
SMILES	PLK1 PBD block	BAZ2B inh	JMJD2A Tudor inh	G9a block	PI5P4Ka inh	HP1b chromo inh
CCCCC/C=C\CC(O)/C=C/c1cccc(CC(O)CCCCO)n1 (centres undefined)	nt	nt	nt	17µM!	nt	nt
CCc1ccc(NC(=O)C(C)OC(=O)Cn2[nH]c(=O)c3ccccc3c2=O)cc1 (centres undefined)	i	nt	nt	nt	i	nt
CCOC(=O)c1cc(NC(=O)c2cc(C)on2)cc(C(=O)OCC)c1	i	i	i	i[12.7 µM]	nt	i
COc1ccc(Br)cc1/C=N/NC(=O)c1cc(Br)ccc1O	nt	56µM	nt	40µM	nt	nt
CCOc1ccc(C(=O)NC(C(=O)NCC(c2cccs2)N(C)C)C(C)C)cc1 (centres undefined)	i	i	i	i[12.7 µM]	i	i
Cc1ccc2nc(SCC(=O)c3cc(C)n(C)c3C)[nH]c2c1	i	i	i	i	i	i
COc1ccc(CN2CCN(Cc3cc4ccccc4o3)CC2CCO)cc1C (centres undefined)	i	i	i	i	i	i
O=C1COc2ccccc2C(c2nc3ccccc3[nH]2)N1Cc1ccccc1 (centres undefined)	i	nt	nt	nt	i	nt
COc1cc(C(c2c(C(=O)O)[nH]c3ccccc23)c2c(C(=O)O)[nH]c3ccccc23)ccc1OCc1ccccc1	8.44µM	i	?	i[0.501 µM]	i	?
COc1ccc(OC)c(Nc2nc(NCCO)c3ccccc3n2)c1	i	50µM	45µM	nt	i	i
Cc1ccc(-c2nnc(SCC(=O)NC3CCCC3)n2N)cc1	i	nt	i	nt	i	i
COc1c(OC(C)=O)c(=O)n2c3ccccc3c3ccnc1c32	23.8µM	i	i	i[12.7 µM]	i	i
COc1cc(CN(C(=O)c2ccc(OC(C)C)cc2)c2ccccn2)cc(OC)c1OC	nt	i	i	i	nt	i
CCOC(=O)CC(NS(=O)(=O)c1ccc2[nH]c3c(c2c1)CCCC3)c1ccccc1Cl (centres undefined)	nt	35µM	35µM	6.3µM	nt	?
COCCN(C(=O)COC(=O)c1cc(C)oc1C)c1c(N)n(Cc2ccccc2)c(=O)[nH]c1=O	i	i	i	i	i	i
O=C1c2ccccc2C(=O)C1(c1ccccc1)N1CCN(c2cccc(C(F)(F)F)c2)CC1	nt	?	?	10µM	nt	i
O=C(Cn1ncn2c(cc3ccccc32)c1=O)NCc1ccc(F)cc1	nt	i	i	i	nt	i
COc1ccc(Cn2c(CNC(=O)Cc3ccc(OC)c(OC)c3)nc3cccnc32)cc1	nt	i	i	i	nt	i
O=c1oc2ccccc2c(N2CCCC2)c1CN1CCCC1	i	i	i	56.2µM	nt	i
Cc1ccc(C(=O)Nc2nnc(-c3ccncc3)o2)cc1	i	56µM	i	i	i	i
COc1cc(OC)c2ccc(=O)oc2c1C(CCN1CCN(c2ccccc2)CC1)c1ccc(N(C)C)cc1 (centres undefined)	i	35.5µM	22.4µM	i	i	?
O=C(CN1CCN(c2ccc(O)cc2)CC1)NCC(=O)Nc1ccc(F)c(F)c1F	i	i	45µM	?	i	?
COc1ccc(-n2cc(-c3ccccc3)c3c(NC4CCCC4)ncnc32)cc1	nt	?	?	i	nt	i
Cc1nc2ccccc2n1CC(=O)N/N=C\c1ccccn1	i	50µM	?	?	i	i
Cc1ccc(NC(=O)CSc2nncs2)cc1Cl	i	i	i	?	i	i
CCOC(=O)c1ccc(NC(=O)c2nccnc2C(=O)O)cc1	i	?	40µM	28µM	i	i
CCOC(=O)c1c(-c2ccc(C)o2)csc1NC(=O)COC(=O)c1cccs1	i	i	i	10µM	i	i
O=C1[C@@H]2Cc3c([nH]c4ccccc34)[C@@H](c3ccccc3)N2C(=O)[C@@H]2Cc3c([nH]c4ccccc34)[C@@H](c3ccccc3)N12	nt	?	nt	14.1µM	nt	nt

Bioassay records from PubChem.
